Compounds with a hit are over-represented: about 31% of the library has one in this group of screens.
CYP2C9 inh = human CYP2C9 inhibition; inhibition, % at 5 µM; hit rate 20% among 96,000; P11712; CYP2C9 Supersomes, luciferin-H conversion, luminescence;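 active means blocking of liver enzyme CYP2C9 beyond about 50% at 5 µM, limit read from the data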
PLAP activator = activates human placental alkaline phosphatase. P05187. purified PLAP enzyme, luminescent substrate read-out; hits give high values. activation fold at 20 µM. hit rate 1.2% among 96,000. AID 696; in the data active means activation fold above about 2
Target sequence (P05187 whole entry, looked up): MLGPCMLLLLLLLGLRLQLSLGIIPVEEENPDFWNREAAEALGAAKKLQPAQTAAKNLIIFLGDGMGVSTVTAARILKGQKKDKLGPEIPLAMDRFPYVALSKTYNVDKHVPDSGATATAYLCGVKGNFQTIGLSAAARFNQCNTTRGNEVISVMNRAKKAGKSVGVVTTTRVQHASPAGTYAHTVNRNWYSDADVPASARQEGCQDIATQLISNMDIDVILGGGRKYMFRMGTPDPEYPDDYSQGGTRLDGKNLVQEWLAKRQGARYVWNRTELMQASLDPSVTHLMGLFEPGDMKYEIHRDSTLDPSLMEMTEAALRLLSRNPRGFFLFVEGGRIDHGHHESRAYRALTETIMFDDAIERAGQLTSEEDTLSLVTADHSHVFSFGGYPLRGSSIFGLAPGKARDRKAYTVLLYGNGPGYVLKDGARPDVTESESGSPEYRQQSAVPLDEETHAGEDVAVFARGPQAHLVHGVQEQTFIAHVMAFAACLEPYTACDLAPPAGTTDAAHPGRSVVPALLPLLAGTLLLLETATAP
CYP2C19 inh = blocks human cytochrome P450 2C19; P33261; CYP2C19 Supersomes, luciferin-H EGE luminescence, 30 min; inhibition, % at 5 µM; hit rate 21% among 96,000; AID 778;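 active means CYP2C19 inhibition above a set limit at 5 µM in the primary screen, cut at about 50% in these data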;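 further: plate controls were negative control wells for no effect and 2.5 mM tranylcypromine positive control for full effect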
CYP2C9 activ = increases human cytochrome P450 2C9 activity; P11712; recombinant CYP2C9, luciferin-H conversion, luminescence; hits give high values; factor 1 = untreated enzyme, 0 = blocked; activation factor at 5 µM; hit rate 1.4% among 96,000;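 active means activation factor of 2 or more for CYP2C9 at a 5 µM dose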;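 further: 0 = sulfaphenazole-blocked wells and 1 = vehicle-only wells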
CYP2C19 act = cytochrome P450 2C19 (human) activation. P33261. recombinant CYP2C19, luciferin-H EGE luminescence; hits give high values; 0 = fully inhibited enzyme, 1 = untreated enzyme. activation factor at 5 µM. 96,000 tested, under 10 active. AID 1025;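 active means activation factor of at least 2 at 5 µM in the primary screen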;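 further: 0 = wells with 2.5 mM tranylcypromine and 1 = vehicle-only wells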
* = called active by the depositor.

`COc1ccc(S(=O)(=O)N(CC(=O)O)Cc2ccccc2)cc1OC` gave CYP2C9 inh 19, PLAP activator 1.2, CYP2C19 inh 8, CYP2C9 activ 0.8 and CYP2C19 act 0.9.
Screening O=C(CSc1ncnc2c1oc1ccccc12)N1CCCc2ccccc21 returned CYP2C9 inh 35, PLAP activator 1.4, CYP2C19 inh 24, CYP2C9 activ 0.7 and CYP2C19 act 0.8.
O=C(O)c1ccc(C2CCCCC2)cn1 was read as CYP2C9 inh 4, PLAP activator 1.7, CYP2C19 inh 16, CYP2C9 activ 1 and CYP2C19 act 0.8.
For O=C(C(Cc1ccccc1)n1cccc1)N1CCN(c2ccccc2)CC1 (configuration not stated) the results were CYP2C9 inh 43, PLAP activator 1, CYP2C19 inh 95*, CYP2C9 activ 0.6 and CYP2C19 act 0.1.
Cc1cc(NCc2ccccn2)ccc1Br was read as CYP2C9 inh 23, PLAP activator 0.9, CYP2C19 inh 63*, CYP2C9 activ 0.8 and CYP2C19 act 0.4.
For CCOC(=O)C1=C(CC)Nc2ccccc2N=C1NC(=O)Nc1ccc(Cl)c(Cl)c1 the results were CYP2C9 inh 94*, PLAP activator 1.2, CYP2C19 inh 58*, CYP2C9 activ 0.1 and CYP2C19 act 0.4.
Screening O=S(=O)(c1ccc(NCCc2c[nH]c3ccccc23)nc1)N1CCOCC1 returned CYP2C9 inh 28, PLAP activator 0.8, CYP2C19 inh 51*, CYP2C9 activ 0.7 and CYP2C19 act 0.5.
Screening Cc1cc(C)nc(SCC(=O)c2cc3ccccc3oc2=O)n1 returned CYP2C9 inh 27, PLAP activator 1.3, CYP2C19 inh 58*, CYP2C9 activ 0.7 and CYP2C19 act 0.4.
Screening S=C(Nc1ccccc1)N1CCn2c1nc1ccccc12 returned CYP2C9 inh 9, PLAP activator 1, CYP2C19 inh 5, CYP2C9 activ 0.9 and CYP2C19 act 1.
For Cc1nnc(SC(=O)N2c3ccccc3Sc3ccccc32)s1 the results were CYP2C9 inh 20, PLAP activator 1, CYP2C19 inh 17, CYP2C9 activ 0.8 and CYP2C19 act 0.8.
For COCCOC(=O)c1c(C)oc2ccc(OC(=O)c3ccc4c(c3)OCO4)cc12 the results were CYP2C9 inh 87*, PLAP activator 1.4, CYP2C19 inh -10, CYP2C9 activ 0.1 and CYP2C19 act 1.1.
Screening Cc1cccc(/C=N/NC(=O)c2cc3c(s2)-c2ccccc2CC3)c1 returned CYP2C9 inh 4, PLAP activator 1.3, CYP2C19 inh 9, CYP2C9 activ 1 and CYP2C19 act 0.9.
Screening CCOC(=O)c1c(CN(C)C)oc2cc(CN(C)C)c(O)c(CSc3ccccc3)c12 returned CYP2C9 inh 15, PLAP activator 1.7, CYP2C19 inh 92*, CYP2C9 activ 0.8 and CYP2C19 act 0.1.
O=C(NCc1cccnc1)c1cc(-c2ccccc2)on1 was read as CYP2C9 inh 25, PLAP activator 1.2, CYP2C19 inh 1, CYP2C9 activ 0.8 and CYP2C19 act 1.
For Cc1cccc(Oc2ncnc3onc(C)c23)c1 the results were CYP2C9 inh -8, PLAP activator 0.9, CYP2C19 inh 23, CYP2C9 activ 1.1 and CYP2C19 act 0.8.
`CCc1ccc(NC(=O)CCNS(=O)(=O)c2cccc3nonc23)cc1` gave CYP2C9 inh 55*, PLAP activator 1.1, CYP2C19 inh 27, CYP2C9 activ 0.4 and CYP2C19 act 0.7.
For Cc1ccc(S(=O)(=O)N2CCC(O)(c3cccnc3)CC2)cc1 the results were CYP2C9 inh -114, PLAP activator 1.3, CYP2C19 inh 54*, CYP2C9 activ 2.1* and CYP2C19 act 0.5.
For Cc1ccccc1NC(=O)C1CCCN1S(=O)(=O)c1cccc2cccnc12 (configuration not stated) the results were CYP2C9 inh 96*, PLAP activator 1.4, CYP2C19 inh 67*, CYP2C9 activ 0 and CYP2C19 act 0.3.
Screening O=C(O)CSc1nc2ccccc2o1 returned CYP2C9 inh -20, PLAP activator 1.1, CYP2C19 inh -25, CYP2C9 activ 1.2 and CYP2C19 act 1.3.
CSc1ccc(S(=O)(=O)Nc2ccc3c4c(cccc24)CC3)cc1 was read as CYP2C9 inh -45, PLAP activator 1, CYP2C19 inh 98*, CYP2C9 activ 1.5 and CYP2C19 act 0.
`CCOC(=O)C1CCCCN1Cc1cccc(F)c1` (configuration not stated) gave CYP2C9 inh 29, PLAP activator 1.3, CYP2C19 inh 89*, CYP2C9 activ 0.7 and CYP2C19 act 0.1.
Screening O=C(CS(=O)(=O)Cc1ccccc1)N1CCc2ccccc21 returned CYP2C9 inh -109, PLAP activator 0.8, CYP2C19 inh 48, CYP2C9 activ 2.1* and CYP2C19 act 0.5.
`COc1ccc(C(=O)Nc2ccc(Cl)cc2C(=O)N2CCCC(C)C2)cc1` (configuration not stated) gave CYP2C9 inh 23, PLAP activator 1, CYP2C19 inh 33, CYP2C9 activ 0.8 and CYP2C19 act 0.7.
For Cc1nc2ccc(NC(=O)N3CCN(c4ccccn4)CC3)cc2s1 the results were CYP2C9 inh 80*, PLAP activator 1.3, CYP2C19 inh 22, CYP2C9 activ 0.2 and CYP2C19 act 0.8.
`C=CCn1c(SCC(=O)O)nnc1-c1cccc(Cl)c1` gave CYP2C9 inh 0, PLAP activator 0.9, CYP2C19 inh -17, CYP2C9 activ 1 and CYP2C19 act 1.2.
`COC(=O)c1cccc(NC(=O)CSc2ncn[nH]2)c1` gave CYP2C9 inh 27, PLAP activator 1, CYP2C19 inh 57*, CYP2C9 activ 0.7 and CYP2C19 act 0.4.
For CC(C)NC(=O)CSc1nc2ccccc2n1CC(=O)N1CCc2ccccc21 the results were CYP2C9 inh 95*, PLAP activator 1.5, CYP2C19 inh 72*, CYP2C9 activ 0.1 and CYP2C19 act 0.3.
For O=C(CN1CCN(c2ccccc2)CC1)N1CCN(c2ccccc2)CC1 the results were CYP2C9 inh 38, PLAP activator 1.6, CYP2C19 inh 26, CYP2C9 activ 0.6 and CYP2C19 act 0.7.
Cc1noc(C)c1S(=O)(=O)N1CCCC(C(=O)Nc2cccnc2)C1 (configuration not stated) was read as CYP2C9 inh 2, PLAP activator 1, CYP2C19 inh 4, CYP2C9 activ 1 and CYP2C19 act 1.
`Cc1ccccc1NC(=O)c1cccc2nc3ccccc3nc12` gave CYP2C9 inh 12, PLAP activator 1, CYP2C19 inh 4, CYP2C9 activ 0.9 and CYP2C19 act 1.
Screening COCCOC(=O)C1=C(N)Oc2c(oc(CO)cc2=O)C1c1c(F)cccc1Cl (configuration not stated) returned CYP2C9 inh -17, PLAP activator 0.9, CYP2C19 inh 16, CYP2C9 activ 1.2 and CYP2C19 act 0.8.
